Results reported in PubChem BioAssay AID977630 (Broad Institute, 2014).
The whole screen tested about 1,600 compounds, of which fewer than 10 were called active. Not shown: some 48% with an inconclusive outcome.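 Rule for the calls: active = Normal-ribosome green reporter loss at least double humanized-ribosome red reporter loss, with overall culture growth inhibition under a set limit; inconclusive = no clear call, values can overlap the other calls; inactive = the rest.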 Not all results are given here. Results with a measured potency or affinity are listed apart.

Experiment: E. coli growth inhibition, wild-type GFP versus H38 humanized RFP strain – H38 mutant RFP vs wild-type GFP, cherry-pick, dose response (AID 977630)
Conditions: mixed culture, 24 h; series mostly up to 50 µM; activity change, negative = inhibition: at the top concentration

| Compound | activity change, negative = inhibition |
| --- | --- |
| COc1ccccc1-c1noc2ncnc(Nc3cccc(C)c3C)c12 | -12.6 (inactive) |
| Cc1ccc([N+](=O)[O-])c(OCCn2cnc3ccccc32)c1 | -3.1 (inactive) |
| Cc1cc2nc(SCC(=O)O)nc(C)c2cc1C | -1.89 (inactive) |
| COc1ccc(CN2C(=O)CC(Cc3cc(C)cc(C)c3)C2=O)cc1OC (stereo unspecified) | -9.75 (inactive) |
| O=C(CN(c1ccc(F)cc1)S(=O)(=O)c1ccccc1)Nc1ccccc1C(=O)O | -16.1 (inactive) |
| COc1ccc(OC)c(-c2nn(-c3ccccc3)cc2C(=O)N2CCc3ccccc3C2)c1 | -1.81 (inactive) |
| CN(C)c1ccc(-c2nnn(CC(=O)Nc3ccccc3N3CCOCC3)n2)cc1 | -7.73 (inactive) |
| CC(CCc1ccccc1)NC(=O)CCC1CCCC1 (stereo unspecified) | -14.9 (inactive) |
| COc1ccc(-c2nc(C3CCCCC3)no2)cc1OC | -8.9 (inactive) |
| CCC1(C(=O)OC)CCc2c(cc(OC)c3ccccc23)C1=O (stereo unspecified) | -1.7 (inactive) |
| CN(Cc1c(F)cccc1Cl)C(=O)c1ccc(NS(=O)(=O)c2ccc3[nH]c(=O)[nH]c3c2)cc1 | 1.93 (inactive) |
| Nc1ccc(C(=O)Nc2ccc3nc(-c4ccncc4)[nH]c3c2)cc1 | -4.86 (inactive) |
| Cc1ccccc1Nc1c(-c2cccnc2)nc2ccc(Br)cn12 | 3.56 (inactive) |
| CN(C)S(=O)(=O)c1cccc(C(=O)Nc2ccc(C(=O)Nc3cccc(S(N)(=O)=O)c3)cc2)c1 | -13.6 (inactive) |
| CCN(CC)c1nc(Oc2ccc(C(=O)OC)cc2)nc(N2CCOCC2)n1 | -10.1 (inactive) |
| Cc1nc2ncnn2c(N2CCC(C(=O)NC3CCCC3)CC2)c1Cc1ccccc1 | -8.17 (inactive) |
| CCN(CC(=O)Nc1cccc(S(=O)(=O)N2CCCC2)c1)CC(=O)Nc1ccccc1OC | -16.9 (inactive) |
| COCc1nnc(NC(=O)c2ccc(S(=O)(=O)N3CCCC3)cc2)o1 | -9.48 (inactive) |
| Cc1cccc(N2Cc3ccc(Br)cc3C2)c1 | 0.636 (inactive) |
| CCN(CC)S(=O)(=O)c1ccc(N2CCCC2)c(NC(=O)c2ccccc2OC)c1 | -11 (inactive) |
| O=C(Nc1ccc(Nc2ccccc2)cc1)c1ccc(F)cc1 | -19.7 (inactive) |
| Fc1ccc(Br)cc1SCCc1ccncc1 | -5.72 (inactive) |

| Compound | activity change, negative = inhibition |
| --- | --- |
| CCOC(=O)c1ccc(NC(=O)c2ccc(OC(C)C)c(OC)c2)cc1 | -13.1 (inactive) |
| COc1cccc(NC2=Nc3cccc4cccc2c34)c1 | 0.034 (inactive) |
| CS(=O)(=O)N(CC(=O)N1CCc2ccccc2C1)c1cccc(Br)c1 | -7.69 (inactive) |
| CC1Cc2cc(S(=O)(=O)N3CCN(c4cccc(Cl)c4)CC3)ccc2N1C(=O)C1CC1 (stereo unspecified) | -7.78 (inactive) |
| Cn1c(=O)c2c(ncn2CC(O)CNc2ccc(F)cc2)n(C)c1=O (stereo unspecified) | -2.9 (inactive) |
| O=C(NCCCN1CCOCC1)c1sc2cc([N+](=O)[O-])ccc2c1Cl | -0.6 (inactive) |
| CN1OC[C@@H]2CN(C(=O)c3ccco3)[C@H](c3ccc(-c4ccc(C#N)cc4)cc3)C[C@@H]21 | -0.137 (inactive) |
| COCC#Cc1ccc2c(c1)O[C@@H](CN(C)S(=O)(=O)c1cccc(F)c1)[C@@H](C)CN([C@H](C)CO)S2(=O)=O | -17.1 (inactive) |
| O=C(CSCc1cnn(-c2ccccc2)c1-n1cccc1)NCc1cccnc1 | 4.83 (inactive) |
| CCOC(=O)C1NN=C(C(=O)c2ccccc2)C1c1ccc(OC)cc1 (stereo unspecified) | -0.226 (inactive) |
| CN1CCN(C(=O)c2cc3nc(-c4ccco4)cc(C(F)(F)F)n3n2)CC1 | 4.79 (inactive) |
| Cc1cccc(CN2C(=O)c3ccccc3Sc3ccc(C(=O)NCCN4CCOCC4)cc32)c1 | -9.56 (inactive) |
| S=c1nc(-c2cccc(Br)c2)[nH][nH]1 | -17 (inactive) |
| O=C(Cc1ccc(Br)cc1)Nc1cccc(-c2cn3c(n2)SCC3)c1 | -13.7 (inactive) |
| Cc1cc(SCC(=O)c2cccs2)n2nc(C)c(-c3ccc(Cl)cc3)c2n1 | -3.99 (inactive) |
| CC(C)[C@@H]1CC[C@@H](C)C[C@H]1O | 44.4 (inactive) |
| COc1ccc(-c2cc(C(=O)O)nc3ccc4ccccc4c23)cc1OC | -15.7 (inactive) |
| COc1ccc(C(=O)COc2ccc(F)cc2)c(O)c1 | 3.67 (inactive) |
| O=C(O)CC1(CC(=O)Nc2ccc3sccc3c2)CCCCC1 | -2.25 (inactive) |
| CCOC(=O)C(CC)Sc1cc(C)nc2ccc(OC)cc12 (stereo unspecified) | -17.8 (inactive) |
| O=C(NC1CCCCC1)C(c1cccc2ccccc12)n1c(=O)c(-c2ccco2)nc2ccccc21 (stereo unspecified) | -2.93 (inactive) |
| COc1cc(CC(=O)Nc2nc(C)cs2)cc(OC)c1OC | -5.62 (inactive) |

| Compound | activity change, negative = inhibition |
| --- | --- |
| Cc1cc(NC(=O)c2sc(Nc3ccc(F)c(Cl)c3)nc2N)no1 | 9.52 (inactive) |
| COc1cc(OC)cc(-c2nc3ccccc3c(=O)n2OC(=O)c2ccc(C)c(C)c2)c1 | 10.3 (inactive) |
| Cn1ccc2cc(-c3ccc4ncnc(NCc5cccs5)c4c3)ccc21 | -14.3 (inactive) |
| Fc1ccccc1C1CCN(Cc2nc(CC3CC3)no2)C1 (stereo unspecified) | 0.528 (inactive) |
| O=C(COc1ccc(Br)cc1)Nc1ccc(C(=O)Nc2ccccc2C(=O)O)cc1 | -23.1 (inactive) |
| C#CCOc1nc(Nc2cccc([N+](=O)[O-])c2)nc(OCC#C)n1 | -4.34 (inactive) |
| OC(COc1ccc(Cl)cc1)CN1CCN(c2ccccn2)CC1 (stereo unspecified) | -7.68 (inactive) |
| Cc1nn(-c2ccc(N3CCCCC3)nn2)c(C)c1CCC(=O)Nc1ccc(F)cc1 | 15.2 (inactive) |
| COc1cc2c(cc1OC)C1(C)N(CC2)C(C(C)=O)=NN1c1ccc(Cl)cc1 (stereo unspecified) | -11.9 (inactive) |
| O=C(Nc1ccc(C(F)(F)F)cc1)C1CCN(c2cnccn2)CC1 | -7.16 (inactive) |
| Cc1nn(CC(=O)OCCOc2ccc(Br)cc2)c(C)c1[N+](=O)[O-] | -13.8 (inactive) |
| NS(=O)(=O)c1cccc(NC(=O)COc2ncnc3c2cnn3-c2ccccc2)c1 | 11.2 (inactive) |
| c1ccc2c(c1)Nc1cc3ccccc3cc1S2 | 14.4 (inactive) |
| CC(C)OC(=O)c1sc2nc(-c3ccccc3)ccc2c1N | 6.79 (inactive) |
| COc1ccc(C2CC(c3ccc(Br)cc3)=NN2C(=O)CN2CCCC2)cc1 (stereo unspecified) | -0.841 (inactive) |
| COc1ccc(CNC(=O)c2nc(S(=O)(=O)Cc3ccccc3)ncc2Cl)cc1 | 3.47 (inactive) |
| CCc1nc2ccccc2c(C(=O)OCC(=O)NC(=O)c2cccn2C)c1C | 0.218 (inactive) |
| O=C(Nc1ccccc1N1CCOCC1)C1CCCCN1S(=O)(=O)c1ccccc1 (stereo unspecified) | -15.6 (inactive) |
| CCOc1ccc(NC(=O)CCc2nnc3ccc(N4CCC(C)CC4)nn23)cc1 | 5.84 (inactive) |
| Cc1cc(C)cc(NS(=O)(=O)c2c(C(=O)N3CCCCCC3)c(C)n(C)c2C)c1 | -5.32 (inactive) |
| COc1ccc(CN(C)C(=O)c2cc(-c3ccc(OC)c(OC)c3)nc3ccccc23)c(OC)c1 | -3.82 (inactive) |
| CC1(C(=O)NS(=O)(=O)c2cccc(F)c2)CCN1C(=O)C1(c2ccc(Cl)cc2)CCC1 (stereo unspecified) | -2.51 (inactive) |
